DAX1 inh-1 – inhibitors of human orphan nuclear receptor DAX1 (NR0B1). inhibition, % at 6.75 µM. 0.99% of 340,000 active. HEK293 Gal4-DAX1 luciferase reporter, luminescence;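 active = inhibition above the mean over all tested compounds plus 3 SD, cut at about 4.2% in these data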;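 also: 0% = DAX1-transfected cells with DMSO and 100% = empty-vector control cells with DMSO; inhibition shows as a rise in luminescence from relieved DAX1 repression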
Target sequence (P51843 207-470 limits assumed): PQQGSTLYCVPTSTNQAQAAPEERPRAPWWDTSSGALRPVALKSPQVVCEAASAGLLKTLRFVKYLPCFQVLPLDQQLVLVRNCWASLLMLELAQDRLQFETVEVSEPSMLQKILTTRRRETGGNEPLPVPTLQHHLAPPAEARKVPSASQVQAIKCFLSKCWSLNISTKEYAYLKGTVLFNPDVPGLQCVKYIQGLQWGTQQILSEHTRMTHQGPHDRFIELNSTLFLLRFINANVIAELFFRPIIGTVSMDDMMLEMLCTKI
hgDAF-12 ag – activates the H. glycines DAF-12 receptor ligand-binding domain; HEK293 GAL4-hgDAF12 UAS-luciferase reporter, agonist luminescence; normalized to butyrate control; activation, % at 6.8 µM; 1.8% of 370,000 active; AID 687014;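 active = activation above a cutoff set at the mean of all screened compounds plus 3 SD, cut at about 10% in these data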;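 also: 0% = DMSO wells and 100% = sodium butyrate wells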
hcDAF12 agonist – H. contortus DAF-12 activation, primary screen; HEK293 hcDAF-12 lit1-tk-luc reporter, luminescence; 0% DMSO, 100% Δ7-dafachronic acid; activation, % at 6.8 µM; 1.4% of 370,000 active;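 active = activation above the mean of all tested compounds plus 3 SD, cut at about 5.5% in these data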;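 also: 100% = response to 3 µM Δ7-dafachronic acid high control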
ssDAF12 agonist – S. stercoralis DAF-12 activation, primary screen; 1% of 370,000 active; activation, % at 6.8 µM; HEK293 ssDAF-12/GRIP1 lit1-tk-luc reporter, luminescence; % of 3 µM dafachronic acid response;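 active = activation above the mean over all tested compounds plus 3 SD, cut at about 0.9% in these data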;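 also: 0% = DMSO-only wells and 100% = 3 µM delta7-dafachronic acid wells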
DAX1 inh-2 – DAX1 (NR0B1) inhibition, primary screen; HEK293T StAR-luciferase reporter, SF-1/DAX-1 repression relief; inhibition, % at 6.8 µM; 1.1% of 370,000 active;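 active = inhibition above the mean over all tested compounds plus 3 SD, cut at about 3.6% in these data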;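 also: 0% = DAX-1 cells with DMSO and 100% = cells lacking DAX-1 with DMSO; higher inhibition means more luminescence from relief of DAX-1 repression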
LXR ag – LXR-beta agonism as hcDAF-12 counter-screen. 3,400 tested, under 10 active. HEK293 Gal4-LXR tk-luc reporter, luminescence, 24 h; normalized: DMSO 0%, positive control 100%. activation, % at 6.8 µM. AID 743027. shares compounds with hcDAF12 agonist;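 active = mean percent activation of the reporter above a cutoff set as the average over tested compounds plus their standard deviation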
hcDAF12 conf – hcDAF-12 agonism, confirmation assay; HEK293 hcDAF-12 lit1-tk-luc reporter, luminescence; % of Δ7-dafachronic acid response; activation, % at 6.8 µM; 61% of 3,400 active; shares compounds with hcDAF12 agonist;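 active = mean activation across triplicate tests above the threshold derived from the earlier primary screen, cut at about 5.5% in these data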;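 also: 0% = DMSO only wells and 100% = 3 µM Δ7-dafachronic acid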
Numbers without * were called inactive; / = no result shown; ! = repeats disagree. Rows were chosen to be rich in hits. Some 4.1% of all compounds tested hit in one or more screens of this group.

SMILES | DAX1 inh-1 | hgDAF-12 ag | hcDAF12 agonist | ssDAF12 agonist | DAX1 inh-2 | LXR ag | hcDAF12 conf
COc1ccc(C(=O)Nc2nnc(-c3cccs3)s2)cc1 | 1 | 10 | 6.8* | 1.3* | 2 | 2 | 17*
CC(C)(C)CN1CCN(CC#Cc2ccccc2)CC1CCO (stereo unspecified) | 2 | 3 | 7.5* | -1 | 0 | 0 | 5
O=C(Nc1ccccc1Cl)c1ccc(-c2ccccn2)s1 | 5.0* | 11* | 8.7* | 0 | 2 | 1 | 3
O=C1CCC(=O)N1c1ccc(-c2nc3ccccc3s2)cc1 | 3 | 4 | 7.3* | 0 | 3 | 2 | 9.5*
Cc1ccc(S(=O)(=O)N2CN(CC3CCCO3)c3nc4ccccc4nc32)c(C)c1 (stereo unspecified) | 0 | 3 | 8.1* | -1 | 1 | 0 | 0
Cn1c(CC(=O)Nc2ccccc2)c(Sc2ccccc2)c2ccccc21 | 0 | 2 | 7.5* | 0 | 0 | 0 | 3
Cc1cc(C)n2ncc(C(=O)Nc3ccc4c(c3)CCC4)c2n1 | / | 6 | 6.8* | 1 | / | 0 | 6.2*
Cc1ccc(SCc2nc(N)nc(Nc3ccccc3C)n2)cc1C | 2 | 3 | 0 | 1 | 0 | / | /
c1ccc(OCCNc2ccn3nc(-c4ccc(OCCN5CCOCC5)cc4)cc3n2)cc1 | / | -1 | -1 | 1 | -4 | / | /
Cc1ccc(S(=O)(=O)N2CCN(CC(=O)NCC3(N4CCOCC4)CCCCC3)CC2)cc1 | -1 | 0 | 2 | -1 | 1 | / | /
Cc1cc(NC(=O)c2ccccc2O)nc(C)n1 | -1 | -2 | 7.7* | 0 | 0 | 0 | 5
COc1cc(/C=N/N=C(N)N)ccc1OCc1ccc(Cl)cc1 | -2 | 5 | 1 | 0 | 0 | / | /
O=C(O)c1ccc(-c2ccccc2Cl)o1 | 2 | -3 | -1 | -1 | -1 | / | /
COc1ccccc1CNC(=O)NC1CCN(CC(=O)Nc2ccc3c(c2)OCCO3)CC1 | / | 0 | -3 | -1 | -1 | / | /
Cc1[nH]n(-c2ccccc2)c(=O)c1C(C[N+](=O)[O-])c1ccc(Cl)cc1 (stereo unspecified) | 0 | 0 | 6.9* | -1 | -1 | 0 | 1
CN(C)c1ccc(/C=N/Nc2nc3ccccc3o2)cc1 | -1 | 10 | 7.7* | 1 | 2 | 1 | 5
COc1cc(/C=N/NC(=O)c2nnn(-c3nonc3N)c2C(C)C)ccc1O | 0 | 12* | 6.7* | -2 | 0 | 0 | 1
CCSc1nc(=S)n(Cc2ccccc2)c(C)c1C(C)=O | -1 | -1 | -1 | -1 | 0 | / | /
O=C1NC(=O)C(CC(=O)N(Cc2cccs2)C2(C(=O)NC3CCCC3)CCCCC2)N1 (stereo unspecified) | -1 | -1 | 8.7* | -1 | 0 | 0 | 0
COc1ccc(CCNC(=O)CC2C(=O)NCCN2CC(C)(C)C)cc1 (stereo unspecified) | -1 | 1 | 0 | 0 | 0 | / | /
Cc1nn(-c2ccccc2)c2c1C1(C(=O)N(C)c3ccccc31)N(c1ccccc1)C(=O)N2 (stereo unspecified) | -2 | 3 | 6.6* | 0 | 2 | 0 | 4
CCCNC(=S)NC1CCCC1 | 0 | 2 | 2 | 0 | 0 | / | /
CSc1ccccc1-c1nnc(-c2ccccc2)o1 | 4 | 13* | 12* | 2.2* | 4.4* | 1 | 12*
Cc1cc(Cl)ccc1OCC(=O)NCCOC(=O)Nc1sc(=S)n(C)c1C | -1 | 1 | 6.9* | 0 | 0 | 0 | -1
Nc1cc2c(cc1N)-c1ccccc1C2 | 3 | 8 | 6.7* | 0 | 3.8* | 0 | 4
COc1ccc(CC(=O)Nn2c(-c3ccccc3)nc3ccccc3c2=O)cc1 | -1 | -2 | -1 | 0 | 0 | / | /
Cc1ccc(SC2=C(Sc3ccc(C)cc3)C(=O)c3ccccc3C2=O)cc1 | 3 | 6 | 9.7* | 1 | 2 | 0 | 2
O=[N+]([O-])c1ccc2nc(COCc3nc4ccccc4[nH]3)[nH]c2c1 | / | -5 | -4 | -1 | / | / | /
CCOC(=O)C1=NN(c2ccccc2)C2=NC(C)=C(C(=O)OC)C(c3ccc(C)cc3)N12 (stereo unspecified) | 2 | 0 | 8.3* | -1 | 0 | 0 | -2
